Experimental data: PubChem BioAssay
Calls of active or inactive are those of the source. Unless noted, no stated cut-off is given here; in the data, active means inhibition above about 25%; inactive means the rest.

Columns and labels:
[1] = biological target: Nuclear receptor coactivator 1 (Homo sapiens) (UniProt Q15788); experiment: NCOA1 GAL4-fusion reporter inhibition – cell-based, luminescence, quadruplicate, confirmation (AID 588820;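 active means mean inhibition above 46.68%, the untreated control wells mean plus 3 SD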;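 further: 0% = DMSO wells and 100% = gossypol 36 µM treated wells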); settings: HEK293 GAL4-SRC1 luciferase reporter, at 3.6 µM, active compounds read high
[2] = repression of VP16-driven luciferase reporter – cell-based, luminescence, high throughput, counter-screen for SRC1 inhibitor project (AID 588824); settings: cell-based VP16 transactivation luciferase luminescence; at 3.6 µM; active compounds read high

Sequence of Nuclear receptor coactivator 1 (Homo sapiens) (Q15788 whole entry, looked up, the tested form may be a part): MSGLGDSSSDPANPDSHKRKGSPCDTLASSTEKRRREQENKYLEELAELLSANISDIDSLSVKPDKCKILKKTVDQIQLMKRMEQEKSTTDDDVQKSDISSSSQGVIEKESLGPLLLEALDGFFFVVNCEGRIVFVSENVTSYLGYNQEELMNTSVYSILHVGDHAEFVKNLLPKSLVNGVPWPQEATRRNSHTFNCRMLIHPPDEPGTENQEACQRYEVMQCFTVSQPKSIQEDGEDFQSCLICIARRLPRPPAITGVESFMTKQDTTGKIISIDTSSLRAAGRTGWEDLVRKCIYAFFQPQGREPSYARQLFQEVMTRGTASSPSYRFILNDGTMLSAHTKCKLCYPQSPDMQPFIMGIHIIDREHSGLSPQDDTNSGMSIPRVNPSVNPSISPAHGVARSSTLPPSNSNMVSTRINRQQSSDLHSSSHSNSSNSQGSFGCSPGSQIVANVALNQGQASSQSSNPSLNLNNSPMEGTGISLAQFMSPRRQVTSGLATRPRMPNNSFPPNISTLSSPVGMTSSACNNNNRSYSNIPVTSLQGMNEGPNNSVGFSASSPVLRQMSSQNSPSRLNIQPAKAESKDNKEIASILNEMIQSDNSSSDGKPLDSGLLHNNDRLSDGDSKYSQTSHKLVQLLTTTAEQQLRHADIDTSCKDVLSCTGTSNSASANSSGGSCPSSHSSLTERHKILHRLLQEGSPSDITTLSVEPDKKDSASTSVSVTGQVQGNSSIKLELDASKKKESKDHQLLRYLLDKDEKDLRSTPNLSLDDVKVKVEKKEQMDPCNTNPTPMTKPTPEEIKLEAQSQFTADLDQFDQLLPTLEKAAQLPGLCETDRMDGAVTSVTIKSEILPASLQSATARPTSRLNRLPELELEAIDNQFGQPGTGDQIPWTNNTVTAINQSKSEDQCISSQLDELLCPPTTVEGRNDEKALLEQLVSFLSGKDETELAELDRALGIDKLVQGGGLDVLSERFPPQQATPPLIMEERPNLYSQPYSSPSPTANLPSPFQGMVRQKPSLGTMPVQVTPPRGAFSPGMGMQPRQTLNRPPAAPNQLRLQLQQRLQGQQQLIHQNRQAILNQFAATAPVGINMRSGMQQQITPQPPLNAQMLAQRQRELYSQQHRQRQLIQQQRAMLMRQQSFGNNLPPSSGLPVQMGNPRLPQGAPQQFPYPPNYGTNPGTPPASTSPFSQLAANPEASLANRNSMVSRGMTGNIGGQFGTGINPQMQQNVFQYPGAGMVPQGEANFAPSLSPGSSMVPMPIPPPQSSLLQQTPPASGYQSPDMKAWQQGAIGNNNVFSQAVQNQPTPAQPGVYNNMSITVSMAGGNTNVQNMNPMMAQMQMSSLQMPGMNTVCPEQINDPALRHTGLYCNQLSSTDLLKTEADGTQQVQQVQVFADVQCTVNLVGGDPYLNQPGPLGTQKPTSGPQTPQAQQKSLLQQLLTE

SMILES | inhibition [1] | inhibition [2]
COc1ccc(C(=O)Nc2ccnn2C2CCN(C3CCC3)CC2)cc1 | -28.9% (inactive) | -0.43% (inactive)
O=[N+]([O-])c1ccc(C[n+]2cccc3c4ccccc4ccc32)cc1 | 3.12% (inactive) | 34.3% (active)
CCc1ccc2oc(=O)cc(CN3CCN(Cc4ccccc4)CC3)c2c1 | -7.76% (inactive) | 2.82% (inactive)
Clc1ccc(C2NCCc3sccc32)cc1 (centres undefined) | -22% (inactive) | 8.67% (inactive)
COc1ccc(CNC(=O)c2cccc(S(=O)(=O)N3CCCCC3)c2)cc1OC | -20.1% (inactive) | 30.6% (active)
Fc1ccc2[nH]c3c(NCc4ccccc4)ncnc3c2c1 | 2.59% (inactive) | 20.2% (inactive)
CN(C(=O)COC(=O)c1ccc2[nH]c3c(c2c1)CCCC3)C1CCS(=O)(=O)C1 (centres undefined) | -0.53% (inactive) | -0.75% (inactive)
COc1ccccc1NS(=O)(=O)c1cc(NC(=O)C(C)(C)C)ccc1N1CCOCC1 | -45.2% (inactive) | -32.5% (inactive)
CCN(C(=S)NC(=O)C1CC1)c1ccccc1 | -8.52% (inactive) | -4.48% (inactive)
Cc1cccc(C)c1NC(=S)N(CCN(C)C)Cc1cccs1 | -19.4% (inactive) | -2.41% (inactive)
CC(C)(C)NC(=O)C1(C)CCC(=O)N1CCCn1ccnc1 (centres undefined) | 22.2% (inactive) | 16.9% (inactive)
Cc1cccc(N2CCN(C(=O)CSc3nc4ccccc4nc3N3CC(C)OC(C)C3)CC2)c1C (centres undefined) | -26.1% (inactive) | 12.3% (inactive)
COc1cc(NC(=O)c2cc3cccc(OC)c3o2)cc(C(=O)Nc2cccc(C(F)(F)F)c2)c1 | -23.9% (inactive) | 18.4% (inactive)
Cc1cc([N+](=O)[O-])nn1CCCC(=O)Nc1ccc(Cl)cc1Cl | -11.6% (inactive) | -4.49% (inactive)
CC(O)(c1ccccc1)c1nc(-c2cccc(C#N)c2)cs1 (centres undefined) | -22.4% (inactive) | -4.39% (inactive)
CCSc1nnc(NC(=O)C(C)(C(F)(F)F)C(F)(F)F)s1 | -15.3% (inactive) | 4.32% (inactive)
CCCCNC(=O)C1(C)CCCCN1C(=O)c1ccc2c(c1)C(C)(C)CCC2(C)C (centres undefined) | 7.49% (inactive) | 10.7% (inactive)
